Holding throughout (settings): concentration: 1 μM, replicates: in singlicate; n = 1
Test [1] has as its system CHEK2.
The test system of test [2] is CIT.
Test [3] deals with CLK1.
Test [4] has as its system CLK2.
Test [5] concerns CLK3.
In test [6] the test system is CLK4.
Test [7] relates to CSF1R-autoinhibited.
The subject of test [8] is CSF1R.
Test [9] concerns CSK.
The subject of test [10] is CSNK1A1L.
In test [11] the test system is CSNK1A1.
The test system of test [12] is CSNK1D.
In test [13] the test system is CSNK1E.
The subject of test [14] is CSNK1G1.
Test [15] concerns CSNK1G2.
Test [16] deals with CSNK1G3.
For test [17], the system named is CSNK2A1.
Test [18] deals with CSNK2A2.
Test [19] relates to T1, CTK.
T1 construct: gene MATK

Test [20] has as its system DAPK1.

Molecules are shown by their SMILES.

Seven molecules from paper PMC5540273 (PLoS ONE, 2017) can be followed below.
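Also: KINOMEscan kinase panel screen.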

With `COc1ccc2nc(-c3cccc(C)n3)nc(Nc3ccncc3)c2c1` [GSK204919], the “%Inh” value in test [1] is on record as 0%; in test [2], 73%; in test [3] it was 18%; in [4], 0%; in [5], 2%; in [6] it was 26%. Besides, the “%Inh” value was determined as 0% in test [7]; 3% in test [8]; 0% in test [9]; 5% in test [10]; 31% in test [11]; 49% in test [12]. Besides, the “%Inh” value in [13] worked out at 64%; in [14], 0%; in test [15], 0%; in test [16] it was 7%; in test [17], 4%; in [18], 0%. The “%Inh” value in [19] and in test [20] was 0% each time.
As for `Cn1ccc2ncnc(Oc3ccc(Nc4nc5ccccc5[nH]4)cc3)c21`, the “%Inh” value in [1] amounted to 23%; in [2], 8%; in test [3], 0%; in [4], 12%; in [5], 0%; in test [6] it was 0%. In addition, the “%Inh” value in test [7] was 0%; in test [8] it was 17%; in test [9], 0%; in test [10] it was 8%; in [11] it was 0%; in [12], 0%. In addition, the “%Inh” value in test [13], in test [14], in test [15], in test [16], in test [17] and in test [18] was 0% each time. Further, the “%Inh” value in [19] and in [20] was 0% each time.
As for `O=C(Nc1ccc2c(c1)OCO2)NC1CCN(c2ccnc(Nc3ccc(F)cc3)n2)C1` (centres unmarked) [GSK1379724], the “%Inh” value was 0% in test [1]; 23% in test [2]; 10% in test [3]; 0% in [4]; 0% in test [5]; 6% in [6]. The “%Inh” value in test [7] came out at 0%; in test [8] it was 0%; in test [9], 1%; in test [10] it was 2%; in test [11], 0%; in test [12], 21%. Besides, the “%Inh” value in [13] is recorded as 0%; in test [14], 0%; in [15] it was 0%; in test [16] it was 8%; in [17] it was 0%; in [18], 0%. Also, the “%Inh” value in [19] and in test [20] was 0% each time.
As for `COc1cc2ncnc(Nc3ccc4nc(-c5ccccc5)[nH]c4c3)c2cc1OC.Cl` [GW282450], the “%Inh” value in [1] came out at 26%; in [2], 59%; in [3] it was 14%; in [4], 0%; in [5], 12%; in test [6] it was 3%. For the same molecule, the “%Inh” value in [7] was 0%; in test [8] it was 3%; in test [9] it was 10%; in test [10], 0%; in test [11], 0%; in [12], 6%. Besides, the “%Inh” value in test [13] is 24%; in test [14], 15%; in test [15], 0%; in test [16] it was 17%; in [17], 5%; in [18] it was 98.4%. Besides, the “%Inh” value was 0% in test [19] and 1% in test [20].
As to `COc1ccccc1CNC(=O)c1cc(C(=O)c2ccccc2C)c[nH]1` [GSK364507], the “%Inh” value in [1] was 0%; in [2] it was 9%; in test [3] it was 17%; in [4], 0%; in test [5], 0%; in test [6], 9%. The “%Inh” value in [7] is listed as 0%; in test [8], 11%; in test [9], 0%; in [10], 20%; in test [11], 0%; in [12] it was 28%. Also, the “%Inh” value in test [13] is listed as 20%; in [14], 15%; in test [15] it was 0%; in [16], 9%; in [17], 0%; in test [18], 100%. In addition, the “%Inh” value in test [19] and in test [20] was 0% throughout.
Turning to `Cc1ccc(NC(=O)Nc2cc(C(C)(C)C)nn2-c2ccccc2)cc1` [GSK1014915], the “%Inh” value in test [1] is 0%; in [2], 29%; in test [3], 33%; in [4], 0%; in test [5] it was 14%; in test [6], 15%. The “%Inh” value in test [7] amounted to 0%; in test [8], 30%; in test [9], 0%; in [10], 9%; in test [11], 0%; in test [12], 13%. The “%Inh” value in test [13] was found to be 0%; in test [14], 0%; in test [15], 0%; in test [16], 25%; in test [17], 13%; in [18], 0%. Besides, the “%Inh” value in test [19] worked out at 18%; in test [20], 6%.
In the case of `Cc1ccc(NC(=O)Nc2cccc(Cl)c2)cc1-c1ccc(C(=O)Nc2ccncc2)cc1` [GSK1398468], the “%Inh” value was found to be 0% in test [1]; 86% in [2]; 30% in test [3]; 0% in test [4]; 12% in [5]; 5% in test [6]. The “%Inh” value is 12% in [7]; 78% in test [8]; 0% in [9]; 15% in [10]; 0% in test [11]; 57% in [12]. The “%Inh” value in test [13] was 19%; in test [14] it was 2%; in test [15], 0%; in test [16], 25%; in [17], 0%; in test [18] it was 0%. Also, the “%Inh” value in test [19] came to 0%; in test [20] it was 3%.
